In PubChem BioAssay AID1159580 (chemical genetic matrix, 2015):
Screen size: about 5,500 compounds; about 2,000 (36%) were called active. About 18% were inconclusive and are not listed. Rule as the data show it: active = normalized growth mostly below about 0.91 (no sharp cut-off); inconclusive = no clear call, values can overlap the other calls; inactive = mostly above about 0.92. The list shows a part of the results.

Experiment: chemical genetic growth profiling, strain panel (AID 1159580);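 also: tested at 20 µM; growth read once vehicle control cultures reached saturation at 30 °C; 1 = growth at the plate median or of vehicle wells; lower values mean less growth of the strain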
Conditions: growth OD

Measured: normalized growth

CC(=O)c1ccc(-c2ccc(C(C)=O)cc2)cc1
inactive: S. cerevisiae deletion strains, locus YAL013W, strain DEP1, hits give low values 1 | S. cerevisiae deletion strains, locus YBR229C, strain ROT2, hits give low values 0.999 | S. cerevisiae deletion strains, locus YDL101C, strain DUN1, hits give low values 1.03 | S. cerevisiae deletion strains, locus YDL134C, strain PPH21, hits give low values 1.01 | S. cerevisiae deletion strains, locus YDR150W, strain NUM1, hits give low values 1 | S. cerevisiae deletion strains, locus YEL061C, strain CIN8, hits give low values 1.01 | S. cerevisiae deletion strains, locus YGR078C, strain PAC10, hits give low values 1.02 | S. cerevisiae deletion strains, locus YGR229C, strain SMI1, hits give low values 1 | S. cerevisiae deletion strains, locus YHR030C, strain SLT2, hits give low values 0.999 | S. cerevisiae deletion strains, locus YHR087W, strain rtc3, hits give low values 0.987 | S. cerevisiae deletion strains, locus YJR043C, strain POL32, hits give low values 0.974 | S. cerevisiae deletion strains, locus YJR075W, strain HOC1, hits give low values 1.02 | S. cerevisiae deletion strains, locus YKL190W, strain CNB1, hits give low values 1 | S. cerevisiae deletion strains, locus YLR039C, strain RIC1, hits give low values 1.06 | S. cerevisiae deletion strains, locus YLR058C, strain SHM2 (second series), hits give low values 0.987 | S. cerevisiae deletion strains, locus YLR085C, strain ARP6, hits give low values 0.95 | S. cerevisiae deletion strains, locus YLR262C, strain YPT6, hits give low values 1.03 | S. cerevisiae deletion strains, locus YML094W, strain GIM5, hits give low values 0.955 | S. cerevisiae deletion strains, locus YMR219W, strain ESC1, hits give low values 1.02 | S. cerevisiae deletion strains, locus YMR263W, strain SAP30, hits give low values 1 | S. cerevisiae deletion strains, locus YMR307W, strain GAS1, hits give low values 0.977 | S. cerevisiae deletion strains, locus YNL153C, strain GIM3, hits give low values 1.01 | S. cerevisiae deletion strains, locus YNL298W, strain CLA4 (second series), hits give low values 1.01 | S. cerevisiae deletion strains, locus YNL322C, strain KRE1, hits give low values 1.01 | S. cerevisiae deletion strains, locus YNR030W, strain Alg12, hits give low values 1.01 | S. cerevisiae deletion strains, locus YOL006C, strain TOP1, hits give low values 0.956 | S. cerevisiae deletion strains, locus YPL055C, strain LGE1, hits give low values 0.941 | S. cerevisiae deletion strains, locus YPL241C, strain CIN2, hits give low values 0.991 | S. cerevisiae deletion strains, locus YPR135W, strain CTF4, hits give low values 1.01 | S. cerevisiae strains, strain wild type, hits give low values 1.03
